In PubChem BioAssay (NCI):
This is part of a sample that, as a whole, favours compounds with a hit. Of some 83,000 tested, about 20% had one in any assay.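 Each cell line was grown in a 96-well plate and treated with one concentration of compound for 48 hours. Values below 10 were considered active.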 Calls of active or inactive are those of the source.

Assays:
Assay in all cases: NCI-60 one-dose screen, 48 h (100 = growth as untreated, 0 = no growth, -100 = all killed)
Settings in all cases: 10 µM unless noted
NCI-H23 lung = system: NCI-H23 lung
NCI-H226 lung = system: NCI-H226 lung
NCI-H322M lung = system: NCI-H322M lung
HOP-62 NSCLC = system: HOP-62 NSCLC
NCI-H460 lung = system: NCI-H460 lung
HOP-92 NSCLC = system: HOP-92 NSCLC
NCI-H522 lung = system: NCI-H522 lung
A549/ATCC NSCLC = system: A549/ATCC NSCLC
786-0 renal = system: 786-0 renal
COLO 205 colon = system: COLO 205 colon

Measured: growth

c1coc2occoc=2o1
inactive: NCI-H23 lung 104% | NCI-H226 lung 97.2% | NCI-H322M lung 110% | HOP-62 NSCLC 94.7% | NCI-H460 lung 113% | HOP-92 NSCLC 85.8% | NCI-H522 lung 91.7% | A549/ATCC NSCLC 97% | 786-0 renal 102%

Cc1cccc(/C=C2\N=C(c3ccccc3)N(c3ccc(S(N)(=O)=O)cc3)C2=O)c1
inactive: NCI-H23 lung 90% | NCI-H226 lung 110% | NCI-H322M lung 97.5% | HOP-62 NSCLC 83.5% | NCI-H460 lung 93.2% | HOP-92 NSCLC 105% | NCI-H522 lung 82.5% | A549/ATCC NSCLC 75.7% | 786-0 renal 95.2%

Cc1cccc([N+](=O)[O-])c1I
inactive: NCI-H23 lung 105% | NCI-H226 lung 102% | NCI-H322M lung 112% | HOP-62 NSCLC 101% | NCI-H460 lung 111% | HOP-92 NSCLC 87.4% | NCI-H522 lung 93.8% | A549/ATCC NSCLC 102% | 786-0 renal 108%

CC1(C)C(=NO)C(C)(C)C1=NO
inactive: NCI-H23 lung 111% | NCI-H226 lung 103% | NCI-H322M lung 99.6% | HOP-62 NSCLC 117% | NCI-H460 lung 105% | HOP-92 NSCLC 88.7% | NCI-H522 lung 94.1% | A549/ATCC NSCLC 103% | 786-0 renal 110%

COC(=O)c1cc(O)c2c(c1C(=O)OC)C[C@H]1[C@@H]3CC=C4C[C@@H](O)CC[C@]4(C)[C@H]3CC[C@]21C
inactive: NCI-H23 lung 46% | NCI-H226 lung 70.6% | NCI-H322M lung 66% | HOP-62 NSCLC 20.4% | NCI-H460 lung 64.6% | HOP-92 NSCLC 18.6% | NCI-H522 lung 50% | A549/ATCC NSCLC 38.5%
active: 786-0 renal -56.1%

Cc1ccc(Cn2c(O)c(N=NC(=O)c3ccc(S(N)(=O)=O)cc3)c3ccccc32)cc1
inactive: NCI-H23 lung 101% | NCI-H226 lung 93.9% | NCI-H322M lung 99.1% | HOP-62 NSCLC 106% | NCI-H460 lung 104% | HOP-92 NSCLC 106% | NCI-H522 lung 97.3% | A549/ATCC NSCLC 93.8% | 786-0 renal 105%

COc1ccc(C(=O)CCC(=O)O)cc1
inactive: NCI-H23 lung 89.4% | NCI-H226 lung 93.3% | NCI-H322M lung 97.3% | HOP-62 NSCLC 104% | NCI-H460 lung 101% | HOP-92 NSCLC 105% | NCI-H522 lung 102% | A549/ATCC NSCLC 93.2% | 786-0 renal 103%

COc1ccc(-c2cc(-c3ccccc3)nc(SCCCCCC(=O)NO)n2)cc1
inactive: NCI-H23 lung 61.7% | NCI-H226 lung 80.3% | NCI-H322M lung 74.3% | HOP-62 NSCLC 51.5% | NCI-H460 lung 51.9% | HOP-92 NSCLC 40.5% | NCI-H522 lung 10.1% | A549/ATCC NSCLC 59.3% | 786-0 renal 88%

COc1ccc2c3ccnc(C(F)(F)F)c3n(CCCCN)c2c1
inactive: NCI-H23 lung 54.6% | NCI-H226 lung 52.4% | NCI-H322M lung 65.3% | HOP-62 NSCLC 40.1% | NCI-H460 lung 47.1% | NCI-H522 lung 11.4% | A549/ATCC NSCLC 77% | 786-0 renal 54.5%
active: HOP-92 NSCLC -22.3%

O=c1cc(-c2ccccc2)oc2cc(OCc3cn(Cc4ccc(F)cc4)nn3)cc(O)c12
active: HOP-62 NSCLC -28.5% [100 µM] | HOP-92 NSCLC -3.35% [100 µM] | 786-0 renal 2.24% [100 µM]
inactive: NCI-H23 lung 45.8% [100 µM] | NCI-H226 lung 60.9% [100 µM] | NCI-H322M lung 86.1% [100 µM] | NCI-H460 lung 71.4% [100 µM] | NCI-H522 lung 15.1% [100 µM] | A549/ATCC NSCLC 81.2% [100 µM]

O=C(O)CSCc1nnc2n(Cc3ccccc3)c(=O)c3c4c(sc3n12)CCCC4
inactive: NCI-H23 lung 90.8% | NCI-H226 lung 87.2% | NCI-H322M lung 101% | HOP-62 NSCLC 139% | NCI-H460 lung 111% | HOP-92 NSCLC 74.5% | NCI-H522 lung 63.7% | A549/ATCC NSCLC 93.7% | 786-0 renal 132%

CC(=O)O.CC(=O)O.O.[Fe]
inactive: NCI-H23 lung 106% | NCI-H226 lung 101% | NCI-H322M lung 111% | HOP-62 NSCLC 103% | NCI-H460 lung 107% | HOP-92 NSCLC 99.8% | NCI-H522 lung 90% | A549/ATCC NSCLC 99.1% | 786-0 renal 112%

CC[C@]12C=CCN3CC[C@@]4(c5ccc(OC)cc5N(C)[C@H]4[C@@](O)(C(=O)OC)[C@@H]1OC(=O)CCC(=O)O[C@H]1CC[C@H]4[C@@H]5CCC6=CC(=O)CC[C@@H]6[C@H]5CC[C@]14C)[C@@H]32
inactive: NCI-H23 lung 12.9% [100 µM] | NCI-H322M lung 36.1% [100 µM] | HOP-62 NSCLC 21.9% [100 µM] | A549/ATCC NSCLC 14.5% [100 µM] | 786-0 renal 10.2% [100 µM]
active: NCI-H226 lung -18.3% [100 µM] | NCI-H460 lung 1.51% [100 µM] | HOP-92 NSCLC -20.3% [100 µM] | NCI-H522 lung 3.35% [100 µM]

O=C(Nc1ccc(Oc2ccc(F)cc2)c(Cl)c1)c1cnccn1
inactive: NCI-H23 lung 65.6% | NCI-H226 lung 74.4% | NCI-H322M lung 82.2% | HOP-62 NSCLC 56.2% | NCI-H460 lung 28% | HOP-92 NSCLC 58.2% | NCI-H522 lung 54.2% | A549/ATCC NSCLC 43.7% | 786-0 renal 81%

Cc1cnc(N)nc1OCCNC(=O)c1cccc(-c2ccc(S(=O)(=O)Nc3ccc4c(c3)N(C(=O)C3CC3)CCC4)cc2)c1
inactive: NCI-H23 lung 72.4% | NCI-H226 lung 72% | NCI-H322M lung 87.5% | HOP-62 NSCLC 79.8% | NCI-H460 lung 75.4% | HOP-92 NSCLC 41% | NCI-H522 lung 70.1% | A549/ATCC NSCLC 79.7% | 786-0 renal 82.3%

Cc1ccc(NC(=O)N[C@@H](Cc2cc(F)cc(F)c2)C(=O)N[C@@H]2C(=O)N3CCC[C@H]3C(=O)N3CCOC[C@H]3C(=O)N[C@@H](C)C(=O)N3C[C@H](C)C[C@H]3C(=O)O[C@H]2C)cc1
inactive: NCI-H23 lung 33.5% | NCI-H226 lung 30.5% | NCI-H322M lung 62.2% | HOP-62 NSCLC 26.7% | NCI-H460 lung 26.4% | HOP-92 NSCLC 39.4% | NCI-H522 lung 37.7% | A549/ATCC NSCLC 27.3% | 786-0 renal 34.1%

N#Cc1c(N2CCOCC2)nc(=S)[nH]c1-c1ccco1
inactive: NCI-H23 lung 74.5% | NCI-H226 lung 63.2% | NCI-H322M lung 74.5% | HOP-62 NSCLC 35.7% | NCI-H460 lung 50.1% | NCI-H522 lung 49.6% | A549/ATCC NSCLC 83.6% | 786-0 renal 65.8%
active: HOP-92 NSCLC -11.6%

O=C(N/N=C/c1c(Cl)cccc1Cl)c1cccc(Nc2ccnc(C(F)(F)F)c2)c1
inactive: NCI-H23 lung 89.7% | NCI-H226 lung 78.7% | NCI-H322M lung 108% | HOP-62 NSCLC 86.6% | NCI-H460 lung 82.1% | HOP-92 NSCLC 60.5% | NCI-H522 lung 87% | A549/ATCC NSCLC 107% | 786-0 renal 81.9%

C1=C[C@H]2O[C@@H]1c1ccc3[nH]ccc3c12
inactive: NCI-H23 lung 96% | NCI-H226 lung 101% | NCI-H322M lung 110% | HOP-62 NSCLC 96.6% | NCI-H460 lung 102% | HOP-92 NSCLC 120% | NCI-H522 lung 41.7% | A549/ATCC NSCLC 89.4% | 786-0 renal 106%

Cc1ccc(S(=O)(=O)N/N=C2\CC3CCC2(C)C3(C)C)cc1 (stereo not drawn)
inactive: NCI-H23 lung 237% | NCI-H226 lung 96.9% | NCI-H322M lung 116% | HOP-62 NSCLC 103% | NCI-H460 lung 108% | HOP-92 NSCLC 95.6% | NCI-H522 lung 63.1% | A549/ATCC NSCLC 81.8% | 786-0 renal 103%

C/C=C/C1OC23CCCCC2C(C#N)(C(=N)O3)C1(C#N)C#N (stereo not drawn)
inactive: NCI-H23 lung 101% | NCI-H226 lung 103% | NCI-H322M lung 102% | HOP-62 NSCLC 103% | NCI-H460 lung 101% | HOP-92 NSCLC 117% | NCI-H522 lung 74.1% | A549/ATCC NSCLC 104% | 786-0 renal 105%

Nc1ccc2c(c1)Cc1cc(NC(=O)C(F)(F)F)ccc1-2
inactive: NCI-H23 lung 95.9% | NCI-H226 lung 93.6% | NCI-H322M lung 95.5% | HOP-62 NSCLC 105% | NCI-H460 lung 97.8% | HOP-92 NSCLC 101% | NCI-H522 lung 90.3% | A549/ATCC NSCLC 93.6% | 786-0 renal 108%

CCOc1ccccc1/C=N\Nc1ccc(S(=O)(=O)c2ccc(N/N=C/c3ccccc3OCC)cc2)cc1
inactive: NCI-H23 lung 95.7% | NCI-H226 lung 79.5% | NCI-H322M lung 92.1% | HOP-62 NSCLC 93% | NCI-H460 lung 98.6% | HOP-92 NSCLC 88.9% | NCI-H522 lung 95.2% | A549/ATCC NSCLC 96.7% | 786-0 renal 103%

COc1ccc(/C=C(/C(=O)c2ccc(Cl)cc2)C(=O)C(F)(F)F)cc1
inactive: NCI-H23 lung 91.4% | NCI-H226 lung 99.9% | NCI-H322M lung 77.7% | HOP-62 NSCLC 91.9% | NCI-H460 lung 109% | HOP-92 NSCLC 101% | NCI-H522 lung 74.8% | A549/ATCC NSCLC 92% | 786-0 renal 99.1%

COc1cc2c(cc1OCCCCCOc1ccc(-n3c(C)nc4ccccc4c3=O)cc1)N=C[C@@H]1CCCN1C2=O
active: NCI-H23 lung -20.1% | NCI-H226 lung 2.04% | NCI-H322M lung -31.2% | HOP-62 NSCLC -29% | NCI-H460 lung -31.2% | HOP-92 NSCLC -17.8% | NCI-H522 lung -33.5% | A549/ATCC NSCLC 7.25% | 786-0 renal -42.5%

CC1(C)CC[C@]2(C(N)=O)CC[C@]3(C)C(=CC[C@@H]4[C@@]5(C)C/C(=C/c6cccnc6)C(=O)C(C)(C)[C@@H]5CC[C@]43C)[C@@H]2C1
active: NCI-H23 lung -2.72% [100 µM] | NCI-H226 lung -36.8% [100 µM] | NCI-H322M lung -57.3% [100 µM] | HOP-62 NSCLC -55.5% [100 µM] | NCI-H460 lung -51.8% [100 µM] | HOP-92 NSCLC -50.7% [100 µM] | NCI-H522 lung -59.7% [100 µM] | A549/ATCC NSCLC -35.9% [100 µM] | 786-0 renal -38.4% [100 µM]

CC1Cc2c(Cl)ncnc2N(C)c2ccc(O)cc21 (stereo not drawn)
active: 786-0 renal -3.93%
inactive: NCI-H23 lung 45.7% | NCI-H226 lung 82.2% | NCI-H322M lung 44.2% | HOP-62 NSCLC 53.8% | NCI-H460 lung 84.3% | HOP-92 NSCLC 85.1% | NCI-H522 lung 92.5% | A549/ATCC NSCLC 28.4%

O=[N+]([O-])c1cccc(N=NNc2cccc([N+](=O)[O-])c2)c1
inactive: NCI-H23 lung 95.2% | NCI-H226 lung 108% | NCI-H322M lung 101% | HOP-62 NSCLC 110% | NCI-H460 lung 100% | HOP-92 NSCLC 64.4% | NCI-H522 lung 78% | A549/ATCC NSCLC 86.7% | 786-0 renal 90.4% | COLO 205 colon 113%
